Records with an inconclusive call do not appear. Activity calls are given as the source filed them. Unless noted, calls follow the shape of the dose curve; as a rule, active = well fitted curve in the direction sought with a large enough effect in the repeat runs; inconclusive = weak or mixed curves; inactive = no such curve, though single readings can be large; an effect the other way counts as inactive or inconclusive.
Assays:
[1] = qHTS assay to identify small molecule antagonists of the sonic hedgehog signaling (Shh) pathway (AID 1259369; calls by dose curve; also: nearly all actives have a fitted effect of over 45% in size; also: potency is read from the fitted curve at half-maximal effect)
How it was run: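 Conditioned medium drives Shh signalling in 3T3Gli1-Luc cells; compounds in DMSO co-applied, 24hr at 37 C, then luciferase luminescence.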

[2] = target: Estrogen receptor beta (Homo sapiens) (UniProt Q92731); test: qHTS assay to identify small molecule antagonists of the estrogen receptor beta (ER-beta) signaling pathway (AID 1259378; active = well fitted inhibition curve with a large enough effect in the signal ratio in the repeat runs, not every such curve was filed as active; the % refers to the signal ratio)
How it was run: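 ER-beta-UAS-bla HEK293T cells in 2% charcoal-stripped FBS medium treated with compound plus 1nM final 17-beta-estradiol for 16 hr at 37C. Beta-lactamase reporter read by FRET substrate fluorescence after 2 hours at room temperature.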

[3] = qHTS assay to identify small molecule agonists of the androgen receptor (AR) signaling pathway in the presence of an antagonist - cell viability counter screen (AID 1259379);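 also: MDA-kb2 human breast cancer cells carrying an MMTV luciferase reporter; series mostly up to about 92 µM; nearly all actives have a fitted effect of over 25% in size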
How it was run: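 A CellTiter-Fluor read-out measured viability of MDA-kb2 reporter cells (MMTV promoter with AR and GR response elements). Treatment: nilutamide 3.0uM final with compounds at 15 concentrations, 16 hr, 37C, 0% CO2.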

[4] = qHTS assay to identify small molecule agonists of the estrogen receptor beta (ER-beta) signaling pathway - cell viability counter screen (AID 1259380); also: nearly all actives have a fitted effect of over 30% in size
How it was run: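 Cells used were ER-beta-UAS-bla HEK293T in medium with 2% charcoal-stripped FBS. They were treated for 16 hr at 37C. Viability came from CellTiter-Glo luminescence.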

[5] = qHTS assay to identify small molecule antagonists of the estrogen receptor beta (ER-beta) signaling pathway - cell viability counter screen (AID 1259382); also: series mostly up to about 92 µM; nearly all actives have a fitted effect of over 55% in size
How it was run: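 Agonist-stimulated (1nM E2) ER-beta-UAS-bla HEK293T cells are incubated with library compounds for 16 hr at 37C. Cell viability is then assessed in the reporter-assay wells by adding CellTiter-Glo and reading luminescence after 30 min.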

[6] = target: Estrogen receptor (Homo sapiens) (UniProt P03372); test: qHTS assay to identify small molecule agonists of the estrogen receptor alpha (ER-alpha) signaling pathway in the presence of an antagonist (AID 1259383; calls by dose curve; also: top concentration of the series differs between compounds; nearly all actives have a fitted effect of over 15% in size)
How it was run: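 Using VM7Luc4E2 cells seeded 24hr before treatment, antagonist ICI-182,780 (10.0nM final) was added, followed by compounds at 15 concentrations. Plates incubated 22hr; ONE-Glo luminescence quantified reporter activity.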

[7] = qHTS assay to identify small molecule agonists or antagonists of the thyroid stimulating hormone receptor (TSHR) signaling pathway - wild type cell line counter screen (AID 1259384; calls by dose curve)
How it was run: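 Wild-type Hek293 cells, 800/well, 18 h at 37C, then compound with Ro20-1724 for 30 min RT. cAMP by HTRF (cAMP-d2/anti-cAMP cryptate), 1 h RT, fluorescence read. 15 concentrations, triplicates.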

[8] = target: Thyrotropin receptor (Homo sapiens) (UniProt P16473); test: qHTS assay to identify small molecule antagonists of the thyroid stimulating hormone receptor (TSHR) signaling pathway (AID 1259385; calls by dose curve; also: nearly all actives have a fitted effect of over 20% in size)
How it was run: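 TSHR-HEK293 cells (800/well) plated 18 h, then compounds with Ro20-1724 and TSH at 1.5 ng/mL final, 30 min at room temperature. cAMP quantified by HTRF (cAMP-d2/anti-cAMP-cryptate, 1 h); 15 concentrations in triplicate.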

[9] = qHTS assay to identify small molecule agonists of the estrogen receptor alpha (ER-alpha) signaling pathway in the presence of an antagonist - cell viability counter screen (AID 1259386);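 also: series mostly up to about 92 µM; cells exposed to compounds for 22 h at 37 °C before the viability read; nearly all actives have a fitted effect of over 30% in size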
How it was run: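 ICI-182,780 at 10.0nM final accompanies the compound titration (15 concentrations, 22hr, 37C) on VM7Luc4E2 cells. The CellTiter-Fluor fluorescence readout runs in the same wells as the luciferase assay.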

[10] = target: Progesterone receptor (Homo sapiens) (UniProt P06401); test: qHTS assay to identify small molecule agonists of the progesterone receptor (PR) signaling pathway (AID 1346784; calls by dose curve; also: nearly all actives have a fitted effect of over 30% in size)
How it was run: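 Fluorescence from LiveBLAzer B/G FRET substrate cleavage (2 hr, RT) reported PR activation in PR-UAS-bla HEK 293T cells treated 16 hr at 37C/5% CO2 with compounds; medium contained 2% charcoal-stripped FBS.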

[11] = qHTS assay to identify small molecule agonists of the progesterone receptor (PR) signaling pathway - cell viability counter screen (AID 1346799; calls by dose curve; also: nearly all actives have a fitted effect of over 45% in size)
How it was run: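 In parallel with the beta-lactamase readout, cytotoxicity toward PR-UAS-bla HEK293T cells was measured by CellTiter-Glo luminescence following 16 hr compound incubation in 2% charcoal-stripped FBS medium.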

[12] = qHTS assay to identify small molecule antagonists of the TGF-beta/Smad signaling pathway - cell viability counter screen (AID 1346824); also: nearly all actives have a fitted effect of over 50% in size
How it was run: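 SBE-bla HEK 293T cells, incubated overnight, then compound plus 0.25 ng/mL TGF-beta1 (stock added) for 5 hr at 37 C. Viability was read in the same wells by CellTiter-Glo luminescence after 30 min at room temperature.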

[13] = qHTS assay to identify small molecule agonists of the TGF-beta/Smad signaling pathway - cell viability counter screen (AID 1346829); also: top concentration of the series differs between compounds; nearly all actives have a fitted effect of over 45% in size
How it was run: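 Here the cytotoxicity of library compounds is measured in SBE-bla HEK 293T cells treated for 5 hr, using CellTiter-Glo added to wells already read for the beta-lactamase reporter.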

[14] = qHTS assay to identify small molecule agonists of the TGF-beta/Smad signaling pathway (AID 1346859; active = well fitted activation curve with a large enough effect in the signal ratio in the repeat runs, not every such curve was filed as active; the % refers to the signal ratio; also: series mostly up to about 77 µM)
How it was run: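 After overnight seeding, SBE-bla HEK 293T cells are dosed with compounds in DMSO and kept 5 hr at 37 C, 5% CO2. LiveBLAzer-type FRET substrate is then applied for 2 hr at room temperature.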

[15] = target: Thyrotropin-releasing hormone receptor (Homo sapiens) (UniProt P34981); test: qHTS assay to identify small molecule antagonists of the thyrotropin-releasing hormone receptor (TRHR) signaling pathway (AID 1346877; active = well fitted inhibition curve with a large enough effect in the repeat runs, not every such curve was filed as active; also: series mostly up to about 51 µM)
How it was run: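 Screening used HEK293 cells engineered with TRHR, with a brief 5 min room-temperature compound exposure preceding addition of TRH to 1 nM. The read-out was kinetic calcium-dye fluorescence, concentration-response from 15 doses in triplicate.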

[16] = target: Thyrotropin-releasing hormone receptor (Homo sapiens) (UniProt P34981); test: qHTS assay to identify small molecule agonists of the thyrotropin-releasing hormone receptor (TRHR) signaling pathway (AID 1346891; calls by dose curve; also: potency is read from the fitted curve at half-maximal effect;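 as to activation: HEK293 cells expressing TRHR with calcium dye readout; series mostly up to about 58 µM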)
How it was run: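 Compounds were tested as agonists at 15 concentrations, in triplicate, on TRHR-Hek293 cells; calcium-sensitive dye fluorescence was recorded for 3 min following addition.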

[17] = qHTS assay to identify small molecule antagonists of the progesterone receptor (PR) signaling pathway - cell viability counter screen (AID 1346798); also: series mostly up to about 92 µM; nearly all actives have a fitted effect of over 50% in size
How it was run: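 CellTiter-Glo luminescence; PR-UAS-bla HEK293T, 3,000 cells/well; compound + R5020, 16 hr, 37C/5% CO2; 30 min RT before read.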

[18] = target: Progesterone receptor (Homo sapiens) (UniProt P06401); test: qHTS assay to identify small molecule antagonists of the progesterone receptor (PR) signaling pathway (AID 1346795; active = well fitted inhibition curve with a large enough effect in the signal ratio in the repeat runs, not every such curve was filed as active; the % refers to the signal ratio; also: potency is read from the fitted curve at half-maximal effect)
How it was run: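 Fluorescence intensity measured 2 hr after adding beta-lactamase FRET substrate to PR-UAS-bla HEK293T cells that had been co-treated 16 hr with compound and 1 nM R5020 (final concentration) in 2% charcoal-stripped FBS.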

[19] = target: Estrogen receptor beta (Homo sapiens) (UniProt Q92731); test: qHTS assay to identify small molecule agonists of the estrogen receptor beta (ER-beta) signaling pathway (AID 1259377; active = well fitted activation curve with a large enough effect in the signal ratio in the repeat runs, not every such curve was filed as active; the % refers to the signal ratio)
How it was run: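 qHTS in ER-beta-UAS-bla HEK293T cells: 6 hr settling, then 16 hr compound at 37C, then LiveBLAzer substrate 2 h at RT before fluorescence reading.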
% is scaled to controls: 0 for no effect and ±100 for the full control effect.

Estrogen receptor beta (Homo sapiens), sequence (Q92731 whole entry, looked up): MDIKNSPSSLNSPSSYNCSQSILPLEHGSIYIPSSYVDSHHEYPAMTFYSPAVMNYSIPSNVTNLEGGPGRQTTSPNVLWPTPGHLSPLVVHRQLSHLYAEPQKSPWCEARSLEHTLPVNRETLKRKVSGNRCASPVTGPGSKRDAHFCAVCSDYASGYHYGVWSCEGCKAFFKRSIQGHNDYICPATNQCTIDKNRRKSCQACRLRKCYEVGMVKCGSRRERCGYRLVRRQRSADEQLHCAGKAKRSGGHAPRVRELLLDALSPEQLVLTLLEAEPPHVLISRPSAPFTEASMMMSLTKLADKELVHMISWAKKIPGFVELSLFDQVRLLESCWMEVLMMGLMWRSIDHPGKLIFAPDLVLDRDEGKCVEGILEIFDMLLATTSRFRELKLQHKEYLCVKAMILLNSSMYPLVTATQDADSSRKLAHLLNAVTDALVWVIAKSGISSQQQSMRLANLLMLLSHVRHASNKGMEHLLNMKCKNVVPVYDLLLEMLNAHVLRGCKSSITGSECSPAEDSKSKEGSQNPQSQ
Thyrotropin receptor (Homo sapiens), sequence (P16473 whole entry, looked up): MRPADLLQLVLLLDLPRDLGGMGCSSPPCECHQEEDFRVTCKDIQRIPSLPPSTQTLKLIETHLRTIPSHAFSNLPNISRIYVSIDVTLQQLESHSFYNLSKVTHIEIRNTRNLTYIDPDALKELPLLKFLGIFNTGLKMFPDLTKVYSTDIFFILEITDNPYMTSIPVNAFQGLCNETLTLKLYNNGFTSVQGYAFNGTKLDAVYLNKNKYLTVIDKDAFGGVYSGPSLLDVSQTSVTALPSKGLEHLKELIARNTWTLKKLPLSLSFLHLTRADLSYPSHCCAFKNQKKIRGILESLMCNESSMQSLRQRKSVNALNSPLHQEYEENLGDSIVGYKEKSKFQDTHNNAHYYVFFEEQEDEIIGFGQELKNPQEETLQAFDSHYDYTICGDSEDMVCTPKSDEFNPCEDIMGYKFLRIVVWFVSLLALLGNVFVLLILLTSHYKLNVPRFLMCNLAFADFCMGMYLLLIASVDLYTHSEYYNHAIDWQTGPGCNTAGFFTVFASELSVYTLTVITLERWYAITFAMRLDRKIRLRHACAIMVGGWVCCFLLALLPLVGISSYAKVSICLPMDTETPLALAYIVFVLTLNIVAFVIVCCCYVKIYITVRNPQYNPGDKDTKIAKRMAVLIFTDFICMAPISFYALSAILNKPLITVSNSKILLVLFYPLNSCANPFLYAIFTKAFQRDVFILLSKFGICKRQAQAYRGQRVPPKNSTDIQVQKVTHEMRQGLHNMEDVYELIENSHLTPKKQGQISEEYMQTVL
Estrogen receptor (Homo sapiens), sequence (P03372 whole entry, looked up): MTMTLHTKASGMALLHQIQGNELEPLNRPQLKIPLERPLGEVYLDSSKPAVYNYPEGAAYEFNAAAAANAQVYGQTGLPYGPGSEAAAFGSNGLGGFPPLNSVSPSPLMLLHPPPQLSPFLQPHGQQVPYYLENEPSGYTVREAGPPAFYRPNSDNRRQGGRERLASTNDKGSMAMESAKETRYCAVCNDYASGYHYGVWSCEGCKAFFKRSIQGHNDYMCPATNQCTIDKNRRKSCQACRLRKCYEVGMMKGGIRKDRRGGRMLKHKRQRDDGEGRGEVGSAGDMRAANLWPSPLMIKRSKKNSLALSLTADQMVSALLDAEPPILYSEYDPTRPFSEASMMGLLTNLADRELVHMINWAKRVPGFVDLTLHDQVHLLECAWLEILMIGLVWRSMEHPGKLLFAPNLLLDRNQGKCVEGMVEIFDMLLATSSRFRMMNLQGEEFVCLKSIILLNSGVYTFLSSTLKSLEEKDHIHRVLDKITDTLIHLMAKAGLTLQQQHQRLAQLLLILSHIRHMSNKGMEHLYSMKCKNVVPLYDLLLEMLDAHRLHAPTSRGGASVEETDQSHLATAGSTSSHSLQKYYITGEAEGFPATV
Progesterone receptor (Homo sapiens), sequence (P06401 whole entry, looked up): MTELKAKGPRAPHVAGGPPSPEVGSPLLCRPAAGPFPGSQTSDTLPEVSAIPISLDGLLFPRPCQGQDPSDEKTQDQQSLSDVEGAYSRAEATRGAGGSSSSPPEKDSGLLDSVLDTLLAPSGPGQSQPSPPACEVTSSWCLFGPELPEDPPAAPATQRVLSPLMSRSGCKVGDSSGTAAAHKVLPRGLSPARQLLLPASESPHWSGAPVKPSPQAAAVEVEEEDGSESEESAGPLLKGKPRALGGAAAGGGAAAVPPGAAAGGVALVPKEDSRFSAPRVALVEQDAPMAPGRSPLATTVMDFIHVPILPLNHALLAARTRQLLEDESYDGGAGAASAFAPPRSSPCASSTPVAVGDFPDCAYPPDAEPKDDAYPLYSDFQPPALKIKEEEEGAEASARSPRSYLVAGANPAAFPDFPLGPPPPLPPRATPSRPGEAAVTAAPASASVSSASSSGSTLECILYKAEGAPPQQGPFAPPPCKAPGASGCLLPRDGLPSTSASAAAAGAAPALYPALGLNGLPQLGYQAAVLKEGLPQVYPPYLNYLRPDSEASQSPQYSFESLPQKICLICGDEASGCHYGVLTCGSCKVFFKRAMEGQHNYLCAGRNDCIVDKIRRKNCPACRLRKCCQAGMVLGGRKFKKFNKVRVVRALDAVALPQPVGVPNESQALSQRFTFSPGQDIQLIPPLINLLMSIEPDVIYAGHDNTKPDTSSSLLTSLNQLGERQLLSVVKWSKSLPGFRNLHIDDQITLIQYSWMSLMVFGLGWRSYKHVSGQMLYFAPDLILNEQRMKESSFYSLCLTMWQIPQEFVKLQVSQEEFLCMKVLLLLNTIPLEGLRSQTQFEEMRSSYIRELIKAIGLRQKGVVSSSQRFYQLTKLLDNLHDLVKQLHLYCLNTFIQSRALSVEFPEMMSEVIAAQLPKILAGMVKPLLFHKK
Thyrotropin-releasing hormone receptor (Homo sapiens), sequence (P34981 whole entry, looked up): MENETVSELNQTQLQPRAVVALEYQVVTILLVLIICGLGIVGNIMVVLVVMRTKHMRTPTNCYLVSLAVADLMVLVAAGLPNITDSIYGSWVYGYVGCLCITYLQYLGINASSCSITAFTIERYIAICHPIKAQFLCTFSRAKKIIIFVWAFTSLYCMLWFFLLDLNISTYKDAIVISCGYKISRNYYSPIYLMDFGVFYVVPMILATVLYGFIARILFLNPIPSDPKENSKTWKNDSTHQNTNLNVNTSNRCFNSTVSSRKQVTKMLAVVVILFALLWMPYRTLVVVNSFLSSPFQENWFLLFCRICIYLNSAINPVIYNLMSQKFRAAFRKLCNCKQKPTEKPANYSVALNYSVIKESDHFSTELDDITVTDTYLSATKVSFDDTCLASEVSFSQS

CC1=CCC(O)(C(C)C)CC1 (centres undefined)
inactive: Potency [1] | Potency [2] | Potency [3] | Potency [4] | outcome [5] | outcome [6] | outcome [7] | outcome [8] | Potency [9] | Potency [10] | Potency [11] | outcome [12] | outcome [13] | outcome [14] | outcome [15] | Potency [16]

C[C@@H]1C[C@H]2[C@@H]3C[C@H](F)C4=CC(=O)C(Cl)=C[C@]4(C)[C@@]3(F)[C@@H](O)C[C@]2(C)[C@@]1(O)C(=O)CO
inactive: Potency [3] | Potency [4] | outcome [5] | outcome [6] | outcome [7] | outcome [8] | Potency [9] | Potency [17] | outcome [12] | outcome [13] | outcome [14] | Potency [16]
active: Potency [1] 18.8 µM

Cc1cc(C)c(N=Nc2c(O)c(S(=O)(=O)O)cc3cc(S(=O)(=O)O)ccc23)cc1C
inactive: activity change, negative = inhibition [1] 9.78% [at 8.39 µM] | activity change, negative = cytotoxicity [3] -11.3% [at 8.39 µM] | activity change, negative = cytotoxicity [4] -5.12% [at 8.39 µM] | activity change, negative = cytotoxicity [5] 8.89% [at 8.39 µM] | activation [6] -2.23% [at 8.39 µM] | cAMP activity change [7] 2.77% [at 8.39 µM] | activity change, negative = inhibition [8] -1.06% [at 8.39 µM] | activity change, negative = inhibition [18] 2.15% [at 8.39 µM] | activity change, negative = cytotoxicity [17] 1.98% [at 8.39 µM] | activity change, negative = cytotoxicity [11] 0% [at 8.39 µM] | viability change, negative = cytotoxic [12] -0.1% [at 6.97 µM] | activity change, negative = cytotoxicity [13] -4.86% [at 6.97 µM]

CC(=O)C1CCCCC1=O (centres undefined)
inactive: Potency [1] | Potency [3] | Potency [4] | outcome [5] | outcome [6] | outcome [7] | outcome [8] | Potency [9] | Potency [10] | Potency [18] | outcome [12] | outcome [13] | outcome [14] | outcome [15]

CCOc1ccccc1OCC
inactive: Potency [1] | Potency [19] | Potency [2] | Potency [4] | outcome [5] | outcome [7] | outcome [8] | Potency [9] | Potency [18] | Potency [11] | outcome [13] | outcome [14]

CN1CCN(c2cc3c(nn2)Oc2ccccc2N3C)CC1
inactive: activity change, negative = inhibition [1] -8.36% [at 19 µM] | activation [19] 7.81% [at 19 µM] | activity change, negative = cytotoxicity [3] 0.723% [at 19 µM] | activity change, negative = cytotoxicity [4] 2.64% [at 19 µM] | activity change, negative = cytotoxicity [5] -0.299% [at 19 µM] | cAMP activity change [7] -3.2% [at 18.9 µM] | activity change, negative = cytotoxicity [9] -4.4% [at 19 µM] | activity change, negative = inhibition [18] 15.6% [at 18.9 µM] | activity change, negative = cytotoxicity [17] -18% [at 18.9 µM] | activity change, negative = cytotoxicity [11] -4.66% [at 19 µM] | viability change, negative = cytotoxic [12] 1.43% [at 15.8 µM] | activation [14] 3.68% [at 15.8 µM]

Nc1ccn([C@@H]2O[C@H](CO)[C@@H](O)C2(F)F)c(=O)n1
inactive: Potency [1] | Potency [19] | Potency [3] | outcome [5] | outcome [7] | outcome [8] | Potency [9] | Potency [18] | Potency [17] | Potency [11] | outcome [12] | outcome [13] | outcome [14]

c1ccc(CCc2ccccc2)cc1
inactive: Potency [1] | Potency [19] | Potency [3] | Potency [4] | outcome [5] | outcome [7] | outcome [8] | Potency [9] | Potency [10] | Potency [18] | Potency [17] | Potency [11] | outcome [13] | outcome [14] | outcome [15] | Potency [16]

O=C(O)c1cn(C2CC2)c2cc(N3CCNCC3)c(F)cc2c1=O
inactive: Potency [1] | Potency [19] | Potency [3] | Potency [4] | outcome [5] | outcome [6] | outcome [7] | outcome [8] | Potency [9] | Potency [10] | Potency [17] | Potency [11] | outcome [13]

CCCCCCCCCCCCCCC(=O)O
inactive: Potency [1] | Potency [3] | Potency [4] | outcome [5] | outcome [6] | outcome [7] | outcome [8] | Potency [9] | Potency [17] | Potency [11] | outcome [13] | outcome [14] | outcome [15]

COc1ccc2cc1Oc1cc3c(cc1OC)CC[N+](C)(C)[C@H]3Cc1ccc(cc1)Oc1c(OC)c(OC)cc3c1[C@@H](C2)[N+](C)(C)CC3
inactive: Potency [1] | Potency [3] | Potency [4] | outcome [5] | outcome [6] | outcome [7] | outcome [8] | Potency [9] | Potency [10] | Potency [17] | Potency [11] | outcome [12] | outcome [13] | outcome [15]

CC(CO)(CO)[N+](=O)[O-]
inactive: Potency [1] | Potency [2] | Potency [3] | Potency [4] | outcome [5] | outcome [6] | outcome [7] | Potency [9] | Potency [10] | Potency [17] | Potency [11] | outcome [12] | outcome [13] | outcome [15] | Potency [16]

Cc1nc(C2CCCCC2)c(-c2ccc(S(N)(=O)=O)c(F)c2)o1
active: Potency [18] 26.6 µM
inactive: Potency [1] | Potency [19] | Potency [2] | Potency [4] | outcome [5] | outcome [7] | outcome [8] | Potency [9] | Potency [10] | outcome [12] | outcome [14] | outcome [15] | Potency [16]

CNC(=O)Nc1ccc(Cl)c(Cl)c1
inactive: Potency [1] | Potency [2] | Potency [3] | outcome [5] | outcome [6] | outcome [7] | outcome [8] | Potency [9] | Potency [10] | Potency [17] | Potency [11] | outcome [13] | outcome [14] | outcome [15]

NO
inactive: Potency [1] | Potency [19] | outcome [5] | outcome [7] | outcome [8] | Potency [9] | Potency [17] | Potency [11] | outcome [12] | outcome [13]

COCCOC[C@H](CC1(C(=O)NC2CCC(C(=O)O)CC2)CCCC1)C(=O)Oc1ccc2c(c1)CCC2 (some centres undefined)
active: Potency [16] 11 µM
inactive: Potency [1] | Potency [19] | Potency [2] | outcome [5] | outcome [6] | outcome [7] | Potency [10] | Potency [17] | Potency [11] | outcome [12] | outcome [13] | outcome [14]
